Reference: PubChem BioAssay (Tox21)
Records with an inconclusive call do not appear. Activity calls are given as the source filed them. Unless noted, the call rests on the fitted dose curve; in most records, active means well fitted curve in the direction sought with a large enough effect in the repeat runs; inconclusive means weak or mixed curves; inactive means no such curve, though single readings can be large; an effect the other way counts as inactive or inconclusive.

Columns and labels:
[1] = qHTS assay for small molecule agonists of the p53 signaling pathway (AID 651631; calls by dose curve; further: nearly all actives have a fitted effect of over 15% in size)
In short: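 HCT-116 cells carrying a stable p53 response element–beta-lactamase reporter were plated, rested 5 h at 37 °C, then exposed to compound in DMSO for 16 h at 37 °C; reporter activity was read as FRET substrate fluorescence after 2 h at room temperature.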

[2] = qHTS assay for small molecules that induce genotoxicity in human embryonic kidney cells expressing luciferase-tagged ATAD5 (AID 651632); further: nearly all actives have a fitted effect of over 15% in size
In short: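 ATAD5-luc HEK293T, 2,000 cells/well; cpd or DMSO pin-transferred; 16 hr, 37C/5% CO2; Amplite 30 min RT; luminescence.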

[3] = qHTS assay for small molecule agonists of the p53 signaling pathway - cell viability (AID 651633; calls by dose curve; further: series mostly up to about 83 µM; nearly all actives have a fitted effect of over 30% in size)
In short: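 p53RE-bla cells were treated with compound for 16 hours at 37 C. Cytotoxicity was then measured as CellTiter-Glo luminescence after 30 min at room temperature.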

[4] = qHTS assay for small molecules that induce genotoxicity in human embryonic kidney cells expressing luciferase-tagged ATAD5 - cell viability (AID 651634; calls by dose curve; further: nearly all actives have a fitted effect of over 25% in size)
In short: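 Fluorescence from CellTiter-Fluor, reporting protease activity within live cells, served as the viability read-out. HEK293T cells carrying luciferase-tagged ATAD5 had been treated with compound for 15.5 hr at 37C.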

[5] = qHTS assay for small molecule disruptors of the mitochondrial membrane potential - cell viability (AID 720634; calls by dose curve;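 further: human HepG2 liver cancer cells; series mostly up to about 83 µM; nearly all actives have a fitted effect of over 20% in size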)
In short: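 Cells: HepG2, 2,000/well, attached overnight. Compound 1 hr, 37 C/5% CO2. +m-MPI dye, +CellTiter-Glo 30 min RT. Readout: luminescence (ATP).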

[6] = qHTS assay to test for compound auto fluorescence at 590 nm (red) in HepG2 cells (AID 720674)
In short: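 HepG2 cells, 2,000 per well in MEM with 10% FBS, attached overnight at 37 C, then got 23 nL compound or DMSO. After 1 hr at 37 C, 5% CO2, red fluorescence was read at 540/590 nm against Rose Bengal sodium as reference.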

[7] = qHTS assay to test for compound auto fluorescence at 535 nm (green) in HepG2 cells (AID 720675)
[8] = qHTS assay to test for compound auto fluorescence at 460 nm (blue) in HEK293 cells (AID 720678)
In short: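 Blue-channel (Ex/Em 405/460 nm) intensity measured in HEK293 cultures after overnight compound exposure at 37C; signal expressed relative to triamterene. Cells plated 2,000 per well in 10% dialyzed FBS medium and allowed 4-5 hr to attach.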

[9] = qHTS assay to test for compound auto fluorescence at 590 nm (red) in HEK293 cells (AID 720679)
In short: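 Red-channel autofluorescence (Ex/Em 540/590 nm; Rose Bengal sodium reference) was measured after overnight 37C, 5% CO2 exposure of attached HEK293 cells, 2,000 per well in medium with 10% dialyzed FBS.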

[10] = qHTS assay for small molecule disruptors of the mitochondrial membrane potential (AID 720635)
In short: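 HepG2 cells exposed to compound 1 hr at 37C, then Mito-MPS dye 30 min. Ratio read of aggregate (540/590 nm) versus monomer (490/535 nm) fluorescence.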
On the % scale 0 is the no-effect control and ±100 the full control effect.

Cc1ccccc1N=O
inactive: outcome [1] | Potency [2] | outcome [3] | Potency [4] | outcome [5] | outcome [6] | outcome [7] | outcome [8] | outcome [9]

O=S(=O)(O)CCN1CCN(CCO)CC1
inactive: outcome [1] | Potency [2] | outcome [3] | Potency [4] | outcome [5] | Potency [10] | outcome [7] | outcome [8] | outcome [9]

COC(=O)c1ccccc1C(=O)c1ccc(OCCN2CCCCC2)cc1
inactive: outcome [1] | Potency [2] | outcome [3] | Potency [4] | outcome [5] | Potency [10] | outcome [7] | outcome [8] | outcome [9]

C=C(C)C(=O)OCC(C)(C)COC(=O)C(=C)C
inactive: outcome [1] | Potency [2] | outcome [3] | Potency [4] | outcome [5] | outcome [6] | outcome [7] | outcome [8] | outcome [9]

c1ccc2nccnc2c1
inactive: outcome [1] | Potency [2] | outcome [3] | Potency [4] | outcome [5] | Potency [10] | outcome [6] | outcome [7] | outcome [8] | outcome [9]

CC(C)=CCOC(=O)c1ccccc1
inactive: outcome [1] | Potency [2] | outcome [3] | Potency [4] | outcome [5] | outcome [6] | outcome [7] | outcome [8] | outcome [9]

CCCC/C=C\CCCCCCCCCC=O
inactive: outcome [1] | Potency [2] | outcome [3] | Potency [4] | outcome [5] | Potency [10] | outcome [6] | outcome [7] | outcome [8] | outcome [9]

O=C(O)Cc1ccc(Cl)cc1Cl
inactive: outcome [1] | Potency [2] | outcome [3] | Potency [4] | outcome [5] | outcome [6] | outcome [7] | outcome [8] | outcome [9]

CCOCCOCCOCC
inactive: outcome [1] | Potency [2] | outcome [3] | Potency [4] | outcome [5] | outcome [6] | outcome [7] | outcome [8] | outcome [9]

COc1ccc(C2CNC(=O)C2)cc1OC1CCCC1 (configuration not stated)
inactive: outcome [1] | Potency [2] | outcome [3] | Potency [4] | outcome [5] | Potency [10] | fluorescence, % of fluorescein control [7] 0.104% [at 18.6 µM] | fluorescence, % of triamterene [8] 0.004% [at 18.6 µM] | fluorescence, % of fluorescent control [9] -0.255% [at 18.6 µM]

CCC(C=O)CC
inactive: outcome [1] | Potency [2] | outcome [3] | Potency [4] | outcome [5] | outcome [6] | outcome [7] | outcome [8] | outcome [9]

COc1cc(C(=S)N2CCOCC2)cc(OC)c1OC
inactive: outcome [1] | Potency [2] | outcome [3] | Potency [4] | outcome [5] | Potency [10] | outcome [7] | outcome [8] | outcome [9]

CN(CCOc1ccc(NS(C)(=O)=O)cc1)CCc1ccc(NS(C)(=O)=O)cc1
inactive: outcome [1] | Potency [2] | outcome [3] | Potency [4] | outcome [5] | outcome [6] | outcome [7] | outcome [8] | outcome [9]

NC(CO)C(=O)NNCc1ccc(O)c(O)c1O (configuration not stated)
inactive: outcome [1] | Potency [2] | outcome [3] | Potency [4] | outcome [5] | outcome [6] | outcome [7] | outcome [8] | outcome [9]

NS(=O)(=O)c1ccc(NC(=O)CCC(=O)O)cc1
inactive: outcome [1] | Potency [2] | outcome [3] | Potency [4] | outcome [5] | Potency [10] | outcome [7] | outcome [8] | outcome [9]

O=C(NCCc1c[nH]c2ccccc12)c1cccnc1
inactive: outcome [1] | Potency [2] | outcome [3] | Potency [4] | outcome [5] | outcome [6] | outcome [7] | outcome [8] | outcome [9]

CCCCCOC(=O)CCC
inactive: outcome [1] | Potency [2] | outcome [3] | Potency [4] | outcome [5] | outcome [6] | outcome [7] | outcome [8] | outcome [9]

CCOC(=O)c1ncn2c1CN(C)C(=O)c1cc(F)ccc1-2
inactive: outcome [1] | Potency [2] | outcome [3] | Potency [4] | outcome [5] | Potency [10] | outcome [7] | outcome [8] | outcome [9]

CCCCCCCC/C=C\CCCCCCCC(=O)OCCCC
inactive: outcome [1] | Potency [2] | outcome [3] | Potency [4] | outcome [5] | fluorescence, relative to Rose Bengal [6] 0.139% [at 18.6 µM] | fluorescence, % of fluorescein control [7] -0.0204% [at 18.6 µM] | fluorescence, % of triamterene [8] -0.0584% [at 18.6 µM] | fluorescence, % of fluorescent control [9] 0.3% [at 18.6 µM]

CCO[Si](CCCS)(OCC)OCC
inactive: outcome [1] | Potency [2] | outcome [3] | Potency [4] | outcome [5] | outcome [6] | outcome [7] | outcome [8] | outcome [9]

CC(=O)OC(C)OC(=O)C(C)c1ccc(-c2ccccc2)c(F)c1 (configuration not stated)
inactive: outcome [1] | Potency [2] | outcome [3] | Potency [4] | outcome [5] | Potency [10] | outcome [7] | outcome [8] | outcome [9]

CCOC(=O)[C@H](CCc1ccccc1)N[C@@H](C)C(=O)N1C(=O)N(C)C[C@H]1C(=O)O
inactive: outcome [1] | Potency [2] | outcome [3] | Potency [4] | outcome [5] | Potency [10] | outcome [7] | outcome [8] | outcome [9]

CC(C)(C)c1n[nH]c(=S)n(N)c1=O
inactive: outcome [1] | Potency [2] | outcome [3] | Potency [4] | outcome [5] | Potency [10] | outcome [7] | outcome [8] | outcome [9]

COc1ccc(Br)c(C)c1
inactive: outcome [1] | Potency [2] | Potency [4] | outcome [5] | Potency [10] | outcome [6] | outcome [7] | outcome [8] | outcome [9]

CCCCNc1ccc(C(=O)OCCN(C)C)cc1
inactive: outcome [1] | Potency [2] | Potency [4] | outcome [5] | Potency [10] | fluorescence, relative to Rose Bengal [6] -0.178% [at 18.6 µM] | fluorescence, % of fluorescein control [7] -0.0004% [at 18.6 µM] | fluorescence, % of triamterene [8] 0.259% [at 18.6 µM] | fluorescence, % of fluorescent control [9] 0.151% [at 18.6 µM]
